In ChEMBL document CHEMBL4513216, “Probing the Open Global Health Chemical Diversity Library for Multistage-Active Starting Points for Next-Generation Antimalarials” (ACS Infect Dis, 2020):
In all, about 69,000 compounds went through this assay and about 8,600 (12%) showed an effect of 50% or more. This is one part of a sample in which strong results are shown more often than they occur.

System: Plasmodium berghei
Assay: Screen against P. berghei liver stage (PbLuc), transformed with Luciferase, at 10uM
Assay type: functional, HepG2
Settings: tested at 10 uM

Compound | INHIBITION [%]
CN1CCN(C(=O)c2ncn3c2CN(C)S(=O)(=O)c2ccccc2-3)CC1 | -79.8
COc1ccccc1CNC(=O)Cn1nc(-c2ccc(F)cc2)oc1=O | -16.1
CCC(C(=O)N1CCCSCC1)N1CCCC1=O (stereo not given) | 21.5
Cc1cc(NC(=O)CCn2cncn2)no1 | 44.3
O=C(Nc1ccc(Cn2cccn2)cc1)N1CCC2(CC1)OCCO2 | 41
CCC(CNC(=O)Nc1cnn(CC)c1)N1CCCC1 (stereo not given) | 39.5
CCC(C(=O)NCCc1ccn(-c2ccccc2)n1)N1CCCC1=O (stereo not given) | -21
COC(C)c1cccc(NCc2cccs2)c1 (stereo not given) | 50.1
CCNC(=O)NCC1(CN2CCOCC2)CCCCC1 | 11.9
CC(O)CN1CCN(C(=O)c2cn(-c3ccccc3Cl)nn2)CC1 (stereo not given) | -9.67
Cc1cnn(CC2CCCN2c2ncnc3ccsc23)c1 (stereo not given) | 47.7
CC[C@H](C)[C@@H](CO)NC(C)Cc1ccc(Cl)cc1 (stereo not given in full) | 71.2
O=C1COC2(CCN(C(=O)c3ccoc3)CC2)CN1Cc1ccccn1 | -33.9
O=C(NCCn1ccnc1)N1CCN(Cc2ccco2)CC1 | -37.7
Cc1cc(C)n(CC2CCCN2C(=O)c2ccc(N(C)C)nn2)n1 (stereo not given) | 38.8
O=S(=O)(NCc1ccccc1Cn1cncn1)N1CCCCC1 | 25.1
FC(F)(F)c1cc(C2CCCN(Cc3cccnc3)C2)n[nH]1 (stereo not given) | 35
O=C(NCc1ccon1)N1CCC(n2ccc(C(F)(F)F)n2)CC1 | 1.2
CN(Cc1ccc(Cl)s1)C(=O)Cn1nc(-c2ccc(F)cc2)oc1=O | 66.1
CSCC(=O)N1CCCC(CCC(=O)N(C)CCc2ccccn2)C1 (stereo not given) | 29.2
CC(Cn1cccn1)NC(=O)NCCc1ccsc1 (stereo not given) | 21.5
COc1ccc(C(=O)C2CCCN(Cc3ccncc3)C2)cc1OC (stereo not given) | 63

Compound | INHIBITION [%]
CCS(=O)(=O)N1CCC2(CC1)CC[C@@]1(C(=O)N(C)C)CN(C)C[C@@H]21 | -10.5
Cc1nc(CN2CCC3(CCN(C(=O)c4ccoc4C)CC3)C2)cs1 | 66.2
CC(C)(C)c1n[nH]c(C2CN(C(=O)CCc3ccco3)CCO2)n1 (stereo not given) | 18.15
CC(=O)N1CC[C@H]2OCC[C@@]2(C(=O)NCc2cnc(C)cn2)C1 | 42.1
O=C(c1cn(-c2ccccc2Cl)nn1)N1CCSCC1 | -28.8
O=C(Nc1ccccc1)N1C[C@@H]2CC[C@H]1CN(Cc1ccccc1)C2 | 32.5
Cc1noc(C)c1C(=O)N1C[C@@H]2CC[C@H]1CN(c1cnccn1)C2 | -39.2
Cc1ccc(CN2CCC3(CCN(c4cnn(C)c4)C3=O)C2)s1 (stereo not given) | 1.94
Cc1csc(CCNC(=O)C2CCOC2)n1 (stereo not given) | 8.08
Cc1occc1CNC(=O)Nc1ccc2nc(N3CCOCC3)oc2c1 | 25.8
CC(C)CC(C)(CNC(=O)c1cnccn1)NC(=O)c1cnccn1 (stereo not given) | 25.4
Cn1c(=O)n(C)c2cc(NS(=O)(=O)Cc3cccc(F)c3)ccc21 | 18.6
Cc1cc(CCC(=O)Nc2nncs2)nc(C2CCCN2)n1 (stereo not given) | 5.11
COCCN1CCCn2c(nc(CNS(C)(=O)=O)cc2=O)C1 | 25.8
Cc1ccc(NCCNC(=O)C2Cc3cc(C)c(C)cc3O2)nn1 (stereo not given) | 55
COc1ccc(CSc2nnc(N)n2C2CC2)cc1F | -16.3
CN(C)c1ncnc2c1CCN(S(=O)(=O)c1cccc(Cl)c1Cl)C2 | 42.7
CC(=O)N(C)Cc1ccccc1NC(=O)c1cnn(C)c1C | -18.7
Cc1nc(CN2CCCC(NCCCc3ccccc3)C2)no1 (stereo not given) | -7.31
Cc1ccccc1CNC(=O)Cn1nc(-c2ccc(F)cc2)oc1=O | 50.15
Cc1nnc2n1CCN(C(=O)c1ccn(-c3cccc(F)c3)n1)C2 | -1.15
Cc1cc(F)c(S(=O)(=O)Nc2ccn(CCCC#N)n2)cc1F | 30.5

Compound | INHIBITION [%]
Cc1n[nH]c2nc(-c3cccc(Cl)c3)cc(C(=O)O)c12 | -1.99
CCCN(CCO)C(=O)c1cc(COc2ccc3c(c2)CCCC3)on1 | 33
COCC(=O)N(Cc1ccc2cc[nH]c2c1)C1CC1 | 10.9
CC(C)NC(=O)N1C[C@H](OCc2cccnc2)[C@H]2COC[C@H]21 | -18.2
O=C1CCC(=O)c2oc3ccccc3c2N1 | -23
COc1cc(NC2CCCN(c3ncccc3C#N)C2)cc(OC)c1 (stereo not given) | 42.1
CCOC(=O)[C@]12CCCN(Cc3cccs3)C[C@H]1CN(CC(C)C)C2 | 60.3
CCN1CCN(S(=O)(=O)c2cc(C)c(Cl)cc2C)CC1 | 49.7
Cc1nc(CN2C[C@@H]3CN(C(=O)c4ccco4)C[C@@H]3C2=O)cs1 | 40.4
O=C(NC1CCN(CC2CC2)C1)c1ccc(C(=O)c2cc[nH]c2)cc1 (stereo not given) | 10.6
CN(C)c1ncnc2c1CCN(S(=O)(=O)c1cccc3nsnc13)C2 | 31.6
COc1ccc(CCNC(=O)CC(NC(N)=O)c2ccccc2)cc1 (stereo not given) | 29.1
O=C(CSc1nnc(N2CCCC2)s1)NC(=O)Nc1ccccc1 | -22.405
Cn1cc(CCNCc2cc(Br)c3c(c2)OCO3)cn1 | 37.6
O=C(CC1CCCO1)NS(=O)(=O)Cc1cc(-c2ccccc2)no1 (stereo not given) | 25
O=C(c1ccc(=O)[nH]n1)N1CCNCC1c1ccccc1 (stereo not given) | 8.12
O=C(CCn1cncn1)NCC1CCCC1 | 63.8
CCN1CCN(C(=O)NCc2cc[nH]n2)CC1 | -29.7
CN(C(=O)c1cccc(NCc2cccs2)c1)C(C1CC1)C1CC1 | 64.8
CCC(C)n1c(SCC(=O)N2CCOCC2)nc2cc(C)[nH]c2c1=O (stereo not given) | 57.3
Cc1nc(CN2C[C@@H]3CN(C(=O)c4ccoc4C)C[C@@H]3C2=O)cs1 | 64.9
COc1ccccc1OCCNS(=O)(=O)N1CCOCC1 | 58.4

Compound | INHIBITION [%]
CCCNC(=O)CN1CCCC1c1nc(Cc2ccc(F)cc2)no1 (stereo not given) | 47.4
O=C1N(C2CCOCC2)CCCC12CCN(c1ncccc1Cl)C2 (stereo not given) | 12
CS(=O)(=O)c1ncc(CN2CCN3CCCC3C2)n1CC1CCCCC1 (stereo not given) | 12.3
CC(C)c1cc(C(=O)N2CCCC(c3cc(=O)nc4n3CCC4)C2)no1 (stereo not given) | 18.4
Cc1ccc(C(CNCc2cccn2C)N2CCOCC2)s1 (stereo not given) | 38
Cc1nc(CN(C)C(=O)CN(C)C)nc2c1CCC(=O)N2CCC(C)C | 7.43
Cc1noc(C2CCN(Cn3cc(Cl)cn3)CC2)n1 | 37.9
CNC(=O)C1CCCCN1C(=O)CCn1cnc2sccc2c1=O (stereo not given) | 52.6
CN(C(=O)c1cccc(NCC(=O)O)c1)C(C1CC1)C1CC1 | 44.8
Fc1ccccc1Cc1noc(CN2CC[C@@H]3CCCC[C@H]3C2)n1 | 38.4
CCOc1ccccc1CC(=O)N1C[C@@H](C(=O)O)[C@H](C2CC2)C1 | 2.66
NC(=O)c1nnn(-c2ccc(Cl)cc2)n1 | -27.1
CN1CCc2ccc(NCc3cccs3)cc2C1=O | -99.6
COc1ccc(C(=O)C2CCCN(c3cc(C#N)ccn3)C2)cc1OC (stereo not given) | 42.1
Cn1cc(C(=O)N[C@H]2CN(Cc3nccs3)[C@@H]3CCCO[C@H]23)cn1 | -8.94
O[C@@H]1CN(c2noc(C3CC3)n2)CC[C@H]1c1ccc2ccccc2c1 | 51.2
CCCOc1ccc2c(c1)OCC(C(=O)NC(C)Cn1cccn1)=C2 (stereo not given) | 30.9
O=C(c1cnn2c1OCCC2)N1CCC2(CC1)OCCO2 | -14.2
Cc1ccsc1CNC(=O)CCc1c(C)nc2cc(O)nn2c1C | 40.2
CO[C@H]1CCN(Cc2c(C)noc2C)[C@@H]2CN(Cc3cccnc3)C[C@H]12 | 28.5
CN(C)C(C(=O)N1CCC(c2ncc[nH]2)CC1)c1ccc2c(c1)OCO2 (stereo not given) | 14.3
COc1c(Br)c(CC2CC(CO)=NO2)c(Br)c2c1OCO2 (stereo not given) | 42.4

Compound | INHIBITION [%]
Cc1c2nnn(CC(=O)N(C)C)c(=O)c2nn1C | 69.4
O=C(c1ncc[nH]1)N1CCC(n2cc(-c3ccccn3)nn2)CC1 | 6.88
COCCNC(=O)[C@H]1CN(Cc2sccc2C)C[C@H]2OCC[C@@H]12 | -4.88
COCC(=O)NCc1ccc(-c2ncncc2C(=O)N(C)C)cc1 | 26.15
FC(F)Oc1ccc(CNCc2cc(Cl)c3c(c2)OCO3)cc1 | 24.6
O=C(NCCCn1cccn1)C1COCC(=O)N1Cc1ccccc1 (stereo not given) | 49
Cc1cc2c(cc1C)OC(C(=O)NCCNC(=O)C1CCCC1)C2 (stereo not given) | -35.1
CCOC(=O)c1sc2ccsc2c1CNC(=O)CC | 57.2
CC(C)CCN1CCC2(CCCN(c3nncs3)C2)C1 (stereo not given) | 4.1
COc1cc(CNCc2ccc(C(C)O)cc2)cc2c1OCO2 (stereo not given) | 49.3
NC(=O)c1ccccc1Oc1cnc(C2CCCN2)cn1 (stereo not given) | -38.3
NC(=O)C(NC(=O)c1cc(Br)c[nH]1)c1ccccc1 (stereo not given) | 34.4
CC(C)CN1CCC2(CCN(CC3CC3)CC2)C1=O | -7.24
O=C(Nc1ccccn1)c1ccc(F)c(S(=O)(=O)NC2CC2)c1 | 4.34
Cn1cnc(S(=O)(=O)N2CCN(CC3CC3)c3ncccc3C2)c1 | -22.1
CC(C)n1cnnc1C1CCCN(S(=O)(=O)CC2CCCC2)C1 (stereo not given) | 76.5
O=C(CN1CCCC1c1nc(Cc2ccc(F)cc2)no1)NC1CC1 (stereo not given) | 62
FC(F)Oc1ccc(CNCc2cc(Br)c3c(c2)OCO3)cc1 | 80.8
CCn1ncc(S(=O)(=O)N[C@@H]2CCC[C@@H](n3ccnc3)[C@@H]2O)c1C | 28.7
CCS(=O)(=O)N1Cc2nccn2CC(Cn2cncn2)C1 (stereo not given) | 20.6
O=C1Nc2ccccc2CNC12CCN(CC1CCCC1)CC2 | 30
CCC(CC)C(O)CNC(=O)Nc1cccc(-c2nccn2C)c1 (stereo not given) | 50.8
